Data taken from the supplement of paper PMC10849652.
Of roughly 8,800 targets only a part is listed; those with a hit were picked by preference. About 0.5% of all pairs of compound and target were hits.

Legend:
Assay in all cases: log2 fold change, soluble protein after heating vs DMSO (PISA); higher = thermal stabilisation; K562 lysate, 10 uM; active = over 0.2 and 3.5 SD of the protein, either way, in both replicates (recomputed)
[1] = compound: CN1CC[C@H](c2c(O)cc(O)c3c(=O)cc(-c4ccccc4Cl)oc23)[C@H](O)C1 [alvocidib]
Method in brief: (§1)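 Values give the log-two fold change in thermal stability against solvent controls, from duplicates. Crude K562 extract at 1 mg/mL protein, made by dounce homogenisation in PBS pH 7.4 with 1 mM MgCl2, was treated with 10 μM compound for 30 min. After 3 min heating across 48°C-58°C, aliquots were pooled, adjusted to 0.5% NP-40 at 4°C and centrifuged at 21,000xg for 90 min. The supernatant was measured by TMTpro 16plex LC-MS/MS with channel sums equalised.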

[2] = compound: CN1CCc2c(c3ccccc3n2Cc2ccc(C(=O)NO)cc2)C1 [Tubastatin A]
Method in brief: as §1

[3] = compound: CNC(=O)C1=CC=CC=C1NC2=NC(=NC=C2Cl)NC3=C(C=C(C=C3)N4CCOCC4)OC
Method in brief: as §1

[4] = compound: CNc1nc(-c2ccc3c(N)n[nH]c3c2)cc(N2C[C@@H](C(=O)NC3CCCCC3)CC[C@H]2C)n1
Method in brief: as §1

[5] = compound: COC(=O)N[C@@H](C)CNc1nccc(-c2cn(C(C)C)nc2-c2cc(Cl)cc(NS(C)(=O)=O)c2F)n1 [encorafenib]
Method in brief: as §1

[6] = compound: COC(=O)[C@H](CCSC)NC(=O)C1=C(C=C(C=C1)NC[C@H](CS)N)C2=CC=CC=C2
Method in brief: as §1

[7] = compound: COc1cc(Nc2ncc3c(n2)-c2ccc(Cl)cc2C(c2c(F)cccc2OC)=NC3)ccc1C(=O)O [alisertib]
Method in brief: as §1

[8] = compound: COc1cc2nc(-c3cc(F)ccc3O)nc(N[C@@H]3CNC[C@H]3C(C)(C)O)c2cc1OC
Method in brief: as §1

[9] = compound: COc1cc2ncnc(Nc3ccc(F)c(Cl)c3)c2cc1OCCCN1CCOCC1 [gefitinib]
Method in brief: as §1

[10] = compound: CS(=O)(=O)CCNCc1ccc(-c2ccc3ncnc(Nc4ccc(OCc5cccc(F)c5)c(Cl)c4)c3c2)o1 [lapatinib]
Method in brief: as §1

[11] = compound: CS(=O)(=O)N1CCN(Cc2cc3nc(-c4cccc5[nH]ncc45)nc(N4CCOCC4)c3s2)CC1 [pictilisib]
Method in brief: as §1

[12] = compound: C[C@@H](Oc1cc(-c2cnn(C3CCNCC3)c2)cnc1N)c1c(Cl)ccc(F)c1Cl [crizotinib]
Method in brief: as §1

[13] = compound: C[C@H](C1=CC=C(C=C1)C(=O)NC2=C3C=CNC3=NC=C2)N
Method in brief: as §1

[14] = compound: C[C@H](Nc1ncnc2nc[nH]c12)c1cc2cccc(Cl)c2c(=O)n1-c1ccccc1 [duvelisib]
Method in brief: as §1

[15] = compound: Cc1cc(Nc2cc(CN3CCOCC3)c3nc(C)c(Cc4ccc(Cl)cc4F)n3n2)n[nH]1 [gandotinib]
Method in brief: as §1

[16] = compound: Cc1cc(Nc2cc(N3CCN(C)CC3)nc(Sc3ccc(NC(=O)C4CC4)cc3)n2)n[nH]1 [tozasertib]
Method in brief: as §1

[17] = compound: Cc1ccc(-n2nc(C(C)(C)C)cc2NC(=O)Nc2ccc(OCCN3CCOCC3)c3ccccc23)cc1 [doramapimod]
Method in brief: as §1

[18] = compound: Cc1ccc(NC(=O)c2ccc(CN3CC[C@H](N(C)C)C3)c(C(F)(F)F)c2)cc1Nc1nccc(-c2cncnc2)n1 [bafetinib]
Method in brief: as §1

[19] = compound: Cc1cccc(CC(=O)N2CCc3c2ccc(-c2cn(C)c4ncnc(N)c24)c3F)n1
Method in brief: as §1

[20] = compound: CNC(=O)c1ccc(Nc2ncc(C(F)(F)F)c(NCc3nccnc3N(C)S(C)(=O)=O)n2)cc1 [defactinib]
Method in brief: as §1

Measured: log2 fold change

PPP1R11 (UniProt O60927)
UniProt O60927, sequence (O60927 whole entry, looked up): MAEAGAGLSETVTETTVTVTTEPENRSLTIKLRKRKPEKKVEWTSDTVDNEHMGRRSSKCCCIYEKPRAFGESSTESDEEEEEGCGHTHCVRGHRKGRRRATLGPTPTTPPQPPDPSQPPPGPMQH
inactive: [1] 0.048 | [2] 0.077 | [3] 0.011 | [4] -0.001 | [5] 0.051 | [6] -0.027 | [7] -0.081 | [8] -0.041 | [9] -0.09 | [10] 0.01 | [11] -0.016 | [12] -0.069 | [13] 0.153 | [14] -0.054 | [15] -0.048 | [16] 0.022 | [17] -0.022 | [18] 0.099 | [19] -0.071

PRG4 (UniProt Q92954)
inactive: [2] 0.103 | [4] 0.204 | [7] -0.045 | [8] 0.093 | [9] -0.076 | [10] -0.097 | [11] -0.408 | [12] -0.118 | [14] 0.042 | [15] 0.051 | [17] 0.201 | [18] -0.238 | [19] 0.278
active: [1] -0.826 | [13] -1.36

PTK2 isoform 2 (UniProt Q05397)
UniProt Q05397, sequence (Q05397 whole entry, looked up): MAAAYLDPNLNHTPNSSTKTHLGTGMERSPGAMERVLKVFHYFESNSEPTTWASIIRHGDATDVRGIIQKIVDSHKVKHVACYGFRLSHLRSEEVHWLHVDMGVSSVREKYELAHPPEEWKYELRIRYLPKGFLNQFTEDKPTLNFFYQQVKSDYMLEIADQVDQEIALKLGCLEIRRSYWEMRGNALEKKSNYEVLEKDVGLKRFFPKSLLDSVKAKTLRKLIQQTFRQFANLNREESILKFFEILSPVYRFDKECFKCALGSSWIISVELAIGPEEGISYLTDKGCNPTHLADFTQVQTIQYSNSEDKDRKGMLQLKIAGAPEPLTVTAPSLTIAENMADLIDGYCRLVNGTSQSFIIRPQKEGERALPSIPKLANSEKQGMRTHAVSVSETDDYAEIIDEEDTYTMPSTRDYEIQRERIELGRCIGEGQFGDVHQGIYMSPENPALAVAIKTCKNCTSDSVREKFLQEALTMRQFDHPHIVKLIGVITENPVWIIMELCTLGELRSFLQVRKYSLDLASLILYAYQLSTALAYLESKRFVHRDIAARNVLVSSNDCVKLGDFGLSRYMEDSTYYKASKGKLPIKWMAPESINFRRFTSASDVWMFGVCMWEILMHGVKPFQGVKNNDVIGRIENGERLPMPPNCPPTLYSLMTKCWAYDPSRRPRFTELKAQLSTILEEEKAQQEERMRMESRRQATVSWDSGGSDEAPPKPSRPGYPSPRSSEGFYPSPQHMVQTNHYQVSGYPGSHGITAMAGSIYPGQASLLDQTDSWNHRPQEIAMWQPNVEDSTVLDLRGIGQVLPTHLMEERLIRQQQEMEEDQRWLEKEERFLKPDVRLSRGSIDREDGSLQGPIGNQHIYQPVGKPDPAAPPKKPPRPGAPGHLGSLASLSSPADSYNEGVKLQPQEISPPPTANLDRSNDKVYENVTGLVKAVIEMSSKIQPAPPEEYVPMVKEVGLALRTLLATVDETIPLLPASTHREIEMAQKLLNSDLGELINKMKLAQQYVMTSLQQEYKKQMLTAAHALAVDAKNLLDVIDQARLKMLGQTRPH
inactive: [3] 0.003 | [4] 0.018 | [5] -0.058 | [6] -0.129 | [8] 0.053 | [10] 0.049 | [11] 0.067 | [14] 0.298 | [16] 0.125 | [18] -0.087

PCBP2 (UniProt F8VRH0)
inactive: [1] -0.1 | [2] 0.067 | [3] -0.123 | [7] 0.231 | [8] 0.096 | [9] 0.045 | [10] -0.148 | [12] 0.023 | [13] -0.116 | [15] -0.042 | [17] -0.01 | [19] 0.072

PHGDH, A0A286YFE1
inactive: [4] -0.19 | [8] -0.114 | [10] -0.214 | [11] 0.114 | [14] 0.244 | [18] -0.313

PTK2B (UniProt Q14289)
UniProt Q14289, sequence (Q14289 whole entry, looked up): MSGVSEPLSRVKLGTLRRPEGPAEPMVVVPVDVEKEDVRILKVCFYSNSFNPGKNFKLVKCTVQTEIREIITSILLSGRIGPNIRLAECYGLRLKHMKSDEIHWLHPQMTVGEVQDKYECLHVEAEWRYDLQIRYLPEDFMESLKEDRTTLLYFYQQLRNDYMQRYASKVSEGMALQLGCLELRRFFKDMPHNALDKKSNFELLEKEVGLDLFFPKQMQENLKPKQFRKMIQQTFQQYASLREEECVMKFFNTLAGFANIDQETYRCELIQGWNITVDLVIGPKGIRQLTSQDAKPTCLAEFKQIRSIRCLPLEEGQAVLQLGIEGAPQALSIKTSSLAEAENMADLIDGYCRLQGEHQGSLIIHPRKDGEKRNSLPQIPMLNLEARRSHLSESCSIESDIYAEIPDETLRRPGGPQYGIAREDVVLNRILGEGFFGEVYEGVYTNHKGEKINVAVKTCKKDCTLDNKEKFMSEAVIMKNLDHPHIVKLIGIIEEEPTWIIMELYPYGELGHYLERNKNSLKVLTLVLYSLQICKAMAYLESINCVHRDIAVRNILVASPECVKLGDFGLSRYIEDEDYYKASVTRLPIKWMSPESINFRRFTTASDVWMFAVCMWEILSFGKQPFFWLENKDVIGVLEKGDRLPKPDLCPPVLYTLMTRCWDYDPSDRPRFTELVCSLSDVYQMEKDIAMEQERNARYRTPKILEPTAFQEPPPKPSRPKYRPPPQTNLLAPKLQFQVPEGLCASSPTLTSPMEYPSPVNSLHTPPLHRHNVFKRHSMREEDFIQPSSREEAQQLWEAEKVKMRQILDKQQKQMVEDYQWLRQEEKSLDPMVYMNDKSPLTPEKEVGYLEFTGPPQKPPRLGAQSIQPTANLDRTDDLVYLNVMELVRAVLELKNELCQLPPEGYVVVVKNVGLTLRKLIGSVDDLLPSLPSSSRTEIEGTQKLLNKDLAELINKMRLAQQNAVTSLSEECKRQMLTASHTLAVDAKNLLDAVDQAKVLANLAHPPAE
active: [3] 0.401 | [15] 0.385
inactive: [2] -0.071 | [20] 0.315 | [4] -0.063 | [5] -0.048 | [6] -0.007 | [7] 0.093 | [8] 0.103 | [9] -0.056 | [10] -0.075 | [11] -0.043 | [13] -0.026 | [14] -0.034 | [16] 0.019 | [18] 0.098 | [19] -0.05

POLR2M (UniProt Q6EEV4)
UniProt Q6EEV4, sequence (Q6EEV4 whole entry, looked up): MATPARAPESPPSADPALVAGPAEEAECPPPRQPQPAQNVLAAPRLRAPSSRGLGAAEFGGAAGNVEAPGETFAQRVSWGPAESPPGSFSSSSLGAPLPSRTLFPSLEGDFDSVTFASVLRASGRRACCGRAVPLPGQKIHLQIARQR
inactive: [1] 0.085 | [3] 0.075 | [20] 0.125 | [4] 0.108 | [5] -0.001 | [6] -0.081 | [8] 0.038 | [10] 0.047 | [11] -0.07 | [12] -0.064 | [13] 0.026 | [14] -0.049 | [15] -0.154 | [16] 0.055 | [17] -0.041 | [18] -0.116 | [19] 0.046

PCBP2 (UniProt F8W0G4)
inactive: [2] -0.009 | [3] 0.01 | [20] 0.044 | [4] 0.033 | [5] 0.125 | [6] -0.006 | [7] 0.192 | [9] 0.028 | [11] 0.087 | [14] 0.358 | [16] -0.069 | [18] -0.223

PFN1 (UniProt I3L3D5)
inactive: [1] 0.045 | [2] -0.01 | [5] 0.157 | [6] 0.058 | [7] 0.028 | [8] -0.195 | [9] 0.062 | [10] 0.066 | [11] -0.062 | [15] -0.15 | [16] -0.051 | [18] -0.19 | [19] 0.015
active: [13] 0.524

PPIC (UniProt P45877)
UniProt P45877, sequence (P45877 whole entry, looked up): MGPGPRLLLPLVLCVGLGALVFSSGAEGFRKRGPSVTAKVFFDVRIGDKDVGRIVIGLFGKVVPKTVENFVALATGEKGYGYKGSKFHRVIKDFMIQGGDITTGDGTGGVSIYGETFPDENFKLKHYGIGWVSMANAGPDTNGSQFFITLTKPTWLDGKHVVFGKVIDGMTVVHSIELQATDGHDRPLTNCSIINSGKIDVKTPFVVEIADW
inactive: [1] -0.031 | [2] 0.089 | [3] 0.024 | [20] 0.077 | [4] -0.052 | [7] 0.004 | [9] 0.103 | [11] -0.003 | [12] -0.131 | [13] -0.078 | [14] -0.095 | [15] -0.042 | [17] 0.086 | [18] -0.061 | [19] 0.079

PHOSPHO2 (UniProt C9JD35)
inactive: [5] 0.018 | [6] -0.36 | [12] 0.02 | [16] 0.234 | [17] -0.084

PNPLA4 (UniProt P41247)
UniProt P41247, sequence (P41247 whole entry, looked up): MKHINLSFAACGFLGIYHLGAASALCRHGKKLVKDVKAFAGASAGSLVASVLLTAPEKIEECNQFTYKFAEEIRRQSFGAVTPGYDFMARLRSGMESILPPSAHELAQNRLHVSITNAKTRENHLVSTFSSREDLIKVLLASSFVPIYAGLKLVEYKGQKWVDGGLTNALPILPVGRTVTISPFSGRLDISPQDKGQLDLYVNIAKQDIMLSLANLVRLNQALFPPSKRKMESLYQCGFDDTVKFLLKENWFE
active: [17] 0.825
inactive: [1] 0.074 | [2] 0.147 | [20] -0.148 | [4] -0.17 | [5] -0.076 | [6] 0.125 | [12] -0.098 | [13] 0.121 | [14] 0.021 | [15] -0.019 | [16] -0.011 | [19] -0.138

PPME1 (UniProt Q9Y570)
UniProt Q9Y570, sequence (Q9Y570 whole entry, looked up): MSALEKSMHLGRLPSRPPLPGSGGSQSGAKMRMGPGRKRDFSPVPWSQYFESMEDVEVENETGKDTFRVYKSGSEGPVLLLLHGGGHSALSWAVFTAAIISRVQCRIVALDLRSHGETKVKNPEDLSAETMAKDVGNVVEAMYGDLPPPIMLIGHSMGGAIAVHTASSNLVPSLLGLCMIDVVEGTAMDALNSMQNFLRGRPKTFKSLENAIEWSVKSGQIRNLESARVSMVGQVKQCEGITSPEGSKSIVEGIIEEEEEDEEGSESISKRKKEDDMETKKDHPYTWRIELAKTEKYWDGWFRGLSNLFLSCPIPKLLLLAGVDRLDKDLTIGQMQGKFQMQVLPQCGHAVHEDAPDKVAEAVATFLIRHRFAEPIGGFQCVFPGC
inactive: [3] 0.125 | [4] -0.065 | [5] -0.029 | [6] -0.059 | [8] 0.014 | [10] 0.002 | [11] 0.038 | [14] -0.017 | [16] 0.072 | [18] -0.081

PPP1R12B isoform 6 (UniProt O60237)
UniProt O60237, sequence (O60237 whole entry, looked up): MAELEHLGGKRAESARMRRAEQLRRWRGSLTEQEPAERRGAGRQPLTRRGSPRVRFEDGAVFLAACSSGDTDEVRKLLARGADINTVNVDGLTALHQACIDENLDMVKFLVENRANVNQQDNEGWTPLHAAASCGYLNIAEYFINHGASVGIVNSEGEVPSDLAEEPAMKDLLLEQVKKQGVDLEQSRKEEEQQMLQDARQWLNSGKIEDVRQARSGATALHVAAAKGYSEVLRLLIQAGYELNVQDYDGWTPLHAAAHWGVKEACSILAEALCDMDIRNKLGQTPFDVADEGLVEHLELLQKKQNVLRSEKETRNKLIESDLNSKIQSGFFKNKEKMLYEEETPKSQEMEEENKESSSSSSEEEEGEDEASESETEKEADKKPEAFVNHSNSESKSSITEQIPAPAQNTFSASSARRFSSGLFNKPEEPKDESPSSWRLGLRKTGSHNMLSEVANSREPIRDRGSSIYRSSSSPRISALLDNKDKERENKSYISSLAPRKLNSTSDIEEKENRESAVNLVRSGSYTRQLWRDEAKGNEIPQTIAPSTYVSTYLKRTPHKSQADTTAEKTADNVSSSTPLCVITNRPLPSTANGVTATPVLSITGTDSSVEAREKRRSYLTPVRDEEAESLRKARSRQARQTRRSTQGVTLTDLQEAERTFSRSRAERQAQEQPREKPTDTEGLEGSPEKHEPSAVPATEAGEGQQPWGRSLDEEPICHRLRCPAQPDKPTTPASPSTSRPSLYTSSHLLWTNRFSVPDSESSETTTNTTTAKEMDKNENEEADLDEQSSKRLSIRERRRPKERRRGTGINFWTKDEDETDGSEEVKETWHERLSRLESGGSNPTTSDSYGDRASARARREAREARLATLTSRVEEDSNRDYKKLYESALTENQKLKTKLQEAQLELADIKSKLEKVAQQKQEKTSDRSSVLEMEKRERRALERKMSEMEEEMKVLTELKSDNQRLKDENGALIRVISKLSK
inactive: [2] 0.081 | [3] 0.006 | [20] -0.046 | [4] 0.016 | [5] -0.011 | [6] 0.145 | [8] 0.072 | [10] -0.079 | [11] 0.017 | [12] -0.347 | [14] 0.036 | [16] -0.015 | [17] 0.047 | [18] 0.05

PFN3 (UniProt P60673)
UniProt P60673, sequence (P60673 whole entry, looked up): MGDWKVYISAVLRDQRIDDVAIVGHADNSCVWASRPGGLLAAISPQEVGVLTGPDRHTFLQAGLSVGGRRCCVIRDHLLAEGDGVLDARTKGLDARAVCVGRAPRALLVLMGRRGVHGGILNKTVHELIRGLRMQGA
inactive: [1] -0.182 | [20] -0.109 | [5] 0.125 | [6] -0.28 | [7] -0.047 | [8] 0.154 | [9] 0.075 | [10] -0.199 | [12] -0.046 | [13] -0.458 | [15] 0.119 | [16] 0.155 | [17] 0.083 | [19] 0.193

PPT2, A0A140T9Y1
inactive: [7] -0.144 | [9] 0.006

PIP5K1A (UniProt Q99755)
UniProt Q99755, sequence (Q99755 whole entry, looked up): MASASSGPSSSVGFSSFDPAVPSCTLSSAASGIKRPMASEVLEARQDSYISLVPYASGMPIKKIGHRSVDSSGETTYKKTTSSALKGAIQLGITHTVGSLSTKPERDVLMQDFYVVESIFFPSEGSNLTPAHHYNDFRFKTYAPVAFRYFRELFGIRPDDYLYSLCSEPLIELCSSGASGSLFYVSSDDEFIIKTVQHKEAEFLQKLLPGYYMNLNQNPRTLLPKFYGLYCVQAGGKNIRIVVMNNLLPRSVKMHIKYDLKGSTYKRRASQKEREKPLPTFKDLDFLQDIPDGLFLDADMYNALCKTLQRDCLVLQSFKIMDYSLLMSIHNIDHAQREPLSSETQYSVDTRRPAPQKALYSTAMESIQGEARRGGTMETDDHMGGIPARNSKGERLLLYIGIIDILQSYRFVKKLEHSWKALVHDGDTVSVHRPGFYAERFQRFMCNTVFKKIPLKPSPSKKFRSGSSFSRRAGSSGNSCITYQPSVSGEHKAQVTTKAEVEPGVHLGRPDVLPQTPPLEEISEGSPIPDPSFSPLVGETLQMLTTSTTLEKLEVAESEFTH
inactive: [1] 0.077 | [2] -0.043 | [3] 0.027 | [4] -0.074 | [7] -0.121 | [8] -0.023 | [9] -0.024 | [10] -0.117 | [11] 0.07 | [12] -0.168 | [13] 0.03 | [14] -0.043 | [15] -0.013 | [17] 0.093 | [18] -0.062 | [19] -0.034

PDE4DIP (UniProt E9PS60)
active: [13] -0.688
inactive: [1] -0.111 | [3] -0.02 | [20] 0.056 | [4] -0.089 | [5] -0.059 | [6] -0.039 | [7] 0.013 | [9] 0.005 | [12] -0.034 | [14] -0.077 | [15] 0.233 | [16] -0.026 | [17] 0.075 | [19] 0.147
